Measurements reported in ChEMBL document CHEMBL1961873, “Compounds: GSK PKIS; Assays: Nanosyn kinase panel” (2012).

How the values were obtained:
[1] = target: Dual specificity protein kinase CLK3 (Homo sapiens) (UniProt P49761); settings: at 1 µM;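 note: each value is the mean inhibition of CLK3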
[2] = target: Dual specificity tyrosine-phosphorylation-regulated kinase 1A (Homo sapiens) (UniProt Q13627); settings: at 0.1 µM
[3] = target: Dual specificity tyrosine-phosphorylation-regulated kinase 1A (Homo sapiens) (UniProt Q13627); settings: at 1 µM
[4] = target: Dual specificity tyrosine-phosphorylation-regulated kinase 1B (Homo sapiens) (UniProt Q9Y463); settings: at 0.1 µM
[5] = target: Dual specificity tyrosine-phosphorylation-regulated kinase 1B (Homo sapiens) (UniProt Q9Y463); settings: at 1 µM
[6] = target: T1, Dual specificity tyrosine-phosphorylation-regulated kinase 2 (Homo sapiens) (UniProt Q92630); settings: at 0.1 µM
T1 sequence (whole entry): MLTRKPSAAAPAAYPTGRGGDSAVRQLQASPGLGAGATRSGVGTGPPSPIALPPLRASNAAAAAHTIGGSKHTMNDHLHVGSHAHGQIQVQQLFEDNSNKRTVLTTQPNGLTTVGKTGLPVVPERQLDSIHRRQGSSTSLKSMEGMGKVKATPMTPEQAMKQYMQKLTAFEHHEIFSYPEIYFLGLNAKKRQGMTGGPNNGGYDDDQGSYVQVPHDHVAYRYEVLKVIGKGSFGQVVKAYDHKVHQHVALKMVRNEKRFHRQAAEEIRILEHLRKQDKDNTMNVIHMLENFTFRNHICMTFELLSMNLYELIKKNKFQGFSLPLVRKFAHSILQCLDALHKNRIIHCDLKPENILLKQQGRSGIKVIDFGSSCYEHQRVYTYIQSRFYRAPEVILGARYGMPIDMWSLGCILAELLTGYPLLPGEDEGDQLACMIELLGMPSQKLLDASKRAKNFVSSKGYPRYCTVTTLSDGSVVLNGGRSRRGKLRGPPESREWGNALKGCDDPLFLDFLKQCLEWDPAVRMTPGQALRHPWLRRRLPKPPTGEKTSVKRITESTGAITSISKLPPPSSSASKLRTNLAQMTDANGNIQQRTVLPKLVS

[7] = target: T1, Dual specificity tyrosine-phosphorylation-regulated kinase 2 (Homo sapiens); settings: at 1 µM
[8] = target: Glycogen synthase kinase-3 alpha (Homo sapiens) (UniProt P49840); settings: at 0.1 µM
[9] = target: Glycogen synthase kinase-3 alpha (Homo sapiens) (UniProt P49840); settings: at 1 µM
[10] = target: Glycogen synthase kinase-3 beta (Homo sapiens) (UniProt P49841); settings: at 0.1 µM
[11] = target: Glycogen synthase kinase-3 beta (Homo sapiens) (UniProt P49841); settings: at 1 µM
[12] = target: Homeodomain-interacting protein kinase 1 (Homo sapiens) (UniProt Q86Z02); settings: at 0.1 µM
[13] = target: Homeodomain-interacting protein kinase 1 (Homo sapiens) (UniProt Q86Z02); settings: at 1 µM
[14] = target: T2, Homeodomain-interacting protein kinase 4 (Homo sapiens) (UniProt Q8NE63); settings: at 0.1 µM
T2 sequence (whole entry): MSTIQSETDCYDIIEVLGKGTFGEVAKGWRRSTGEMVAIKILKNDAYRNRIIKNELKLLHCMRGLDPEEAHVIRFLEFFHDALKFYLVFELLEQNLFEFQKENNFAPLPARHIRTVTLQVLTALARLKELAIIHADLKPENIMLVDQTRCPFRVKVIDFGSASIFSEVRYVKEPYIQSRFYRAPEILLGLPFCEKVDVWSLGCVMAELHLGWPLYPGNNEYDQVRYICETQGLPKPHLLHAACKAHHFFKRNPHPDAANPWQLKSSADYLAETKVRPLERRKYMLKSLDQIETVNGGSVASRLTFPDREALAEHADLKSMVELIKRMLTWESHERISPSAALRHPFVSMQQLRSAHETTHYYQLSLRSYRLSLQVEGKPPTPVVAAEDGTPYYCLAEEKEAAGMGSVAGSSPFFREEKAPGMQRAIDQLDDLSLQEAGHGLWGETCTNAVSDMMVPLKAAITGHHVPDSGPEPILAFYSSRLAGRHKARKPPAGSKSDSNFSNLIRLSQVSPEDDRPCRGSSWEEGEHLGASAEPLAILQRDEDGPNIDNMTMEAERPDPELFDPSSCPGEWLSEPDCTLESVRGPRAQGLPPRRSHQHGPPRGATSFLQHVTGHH

[15] = target: T2, Homeodomain-interacting protein kinase 4 (Homo sapiens); settings: at 1 µM
[16] = target: Mitogen-activated protein kinase 9 (Homo sapiens) (UniProt P45984); settings: at 0.1 µM
[17] = target: Mitogen-activated protein kinase 9 (Homo sapiens) (UniProt P45984); settings: at 1 µM
[18] = target: Mitogen-activated protein kinase 1 (Homo sapiens) (UniProt P28482); settings: at 0.1 µM
[19] = target: Mitogen-activated protein kinase 1 (Homo sapiens) (UniProt P28482); settings: at 1 µM
[20] = target: Mitogen-activated protein kinase 3 (Homo sapiens) (UniProt P27361); settings: at 0.1 µM;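 note: each value is a mean inhibition figure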
Chain of Mitogen-activated protein kinase 3 (Homo sapiens) (P27361 whole entry): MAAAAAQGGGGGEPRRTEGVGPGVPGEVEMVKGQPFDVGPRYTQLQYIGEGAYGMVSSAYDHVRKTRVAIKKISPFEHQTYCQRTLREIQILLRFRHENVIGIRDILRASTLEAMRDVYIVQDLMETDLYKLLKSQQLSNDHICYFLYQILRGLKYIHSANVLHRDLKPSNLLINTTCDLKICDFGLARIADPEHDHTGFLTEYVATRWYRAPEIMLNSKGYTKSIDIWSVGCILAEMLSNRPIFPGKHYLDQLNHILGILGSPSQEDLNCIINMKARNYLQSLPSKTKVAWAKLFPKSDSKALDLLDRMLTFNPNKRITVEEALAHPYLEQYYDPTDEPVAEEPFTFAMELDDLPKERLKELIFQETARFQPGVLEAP

Chain of Homeodomain-interacting protein kinase 1 (Homo sapiens) (Q86Z02 whole entry, looked up): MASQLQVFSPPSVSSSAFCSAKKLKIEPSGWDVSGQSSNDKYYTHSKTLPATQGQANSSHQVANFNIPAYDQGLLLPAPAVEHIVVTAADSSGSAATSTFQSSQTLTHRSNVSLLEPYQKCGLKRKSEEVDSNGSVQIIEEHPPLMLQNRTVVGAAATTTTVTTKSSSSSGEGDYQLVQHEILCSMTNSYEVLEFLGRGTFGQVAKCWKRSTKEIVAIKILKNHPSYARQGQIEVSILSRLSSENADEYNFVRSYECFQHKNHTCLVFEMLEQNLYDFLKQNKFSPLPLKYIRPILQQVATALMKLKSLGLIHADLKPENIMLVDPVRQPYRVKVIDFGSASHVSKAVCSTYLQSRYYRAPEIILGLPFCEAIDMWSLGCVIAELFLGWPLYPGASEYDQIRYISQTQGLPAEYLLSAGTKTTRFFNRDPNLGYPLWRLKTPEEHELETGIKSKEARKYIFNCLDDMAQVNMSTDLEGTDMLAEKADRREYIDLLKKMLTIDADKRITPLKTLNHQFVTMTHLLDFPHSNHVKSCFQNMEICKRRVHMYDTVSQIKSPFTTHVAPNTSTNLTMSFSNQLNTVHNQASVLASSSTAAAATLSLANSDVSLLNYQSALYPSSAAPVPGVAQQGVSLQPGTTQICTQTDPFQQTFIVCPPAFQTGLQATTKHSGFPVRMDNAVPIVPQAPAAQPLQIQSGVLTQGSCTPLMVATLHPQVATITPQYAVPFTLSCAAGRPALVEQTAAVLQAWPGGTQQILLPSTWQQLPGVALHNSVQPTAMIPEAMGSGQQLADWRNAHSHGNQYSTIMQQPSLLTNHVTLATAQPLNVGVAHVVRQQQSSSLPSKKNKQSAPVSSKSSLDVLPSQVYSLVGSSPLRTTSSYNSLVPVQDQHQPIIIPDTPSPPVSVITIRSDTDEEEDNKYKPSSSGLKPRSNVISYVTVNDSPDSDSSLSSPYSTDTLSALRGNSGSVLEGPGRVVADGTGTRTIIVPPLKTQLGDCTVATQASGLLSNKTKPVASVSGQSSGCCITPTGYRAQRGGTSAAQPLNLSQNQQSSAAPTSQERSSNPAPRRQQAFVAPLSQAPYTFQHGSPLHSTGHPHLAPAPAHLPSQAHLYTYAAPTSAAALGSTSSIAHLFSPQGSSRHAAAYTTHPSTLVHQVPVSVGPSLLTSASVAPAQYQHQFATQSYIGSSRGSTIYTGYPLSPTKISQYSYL
Chain of Mitogen-activated protein kinase 9 (Homo sapiens) (P45984 whole entry, looked up): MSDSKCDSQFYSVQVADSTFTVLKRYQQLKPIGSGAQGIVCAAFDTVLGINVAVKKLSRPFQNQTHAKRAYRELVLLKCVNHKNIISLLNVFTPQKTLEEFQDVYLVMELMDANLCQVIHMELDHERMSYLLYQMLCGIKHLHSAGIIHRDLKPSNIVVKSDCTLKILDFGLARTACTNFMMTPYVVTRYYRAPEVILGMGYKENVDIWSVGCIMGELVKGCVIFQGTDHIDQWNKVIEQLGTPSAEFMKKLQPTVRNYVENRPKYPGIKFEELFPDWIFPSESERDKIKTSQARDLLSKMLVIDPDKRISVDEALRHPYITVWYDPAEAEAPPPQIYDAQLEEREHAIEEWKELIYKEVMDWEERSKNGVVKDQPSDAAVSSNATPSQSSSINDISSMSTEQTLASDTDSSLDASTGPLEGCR
Chain of Glycogen synthase kinase-3 beta (Homo sapiens) (P49841 whole entry, looked up): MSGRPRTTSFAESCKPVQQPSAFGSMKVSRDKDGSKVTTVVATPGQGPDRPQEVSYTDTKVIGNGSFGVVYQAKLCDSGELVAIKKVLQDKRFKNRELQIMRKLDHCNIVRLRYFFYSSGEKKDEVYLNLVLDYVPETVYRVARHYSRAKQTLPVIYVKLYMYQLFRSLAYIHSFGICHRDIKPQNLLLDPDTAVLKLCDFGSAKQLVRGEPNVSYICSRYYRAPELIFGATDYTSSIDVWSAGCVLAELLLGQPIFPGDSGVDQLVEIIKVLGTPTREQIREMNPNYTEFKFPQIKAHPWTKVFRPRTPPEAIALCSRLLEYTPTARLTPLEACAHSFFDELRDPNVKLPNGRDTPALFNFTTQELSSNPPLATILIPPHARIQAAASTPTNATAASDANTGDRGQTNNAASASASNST
Chain of Dual specificity protein kinase CLK3 (Homo sapiens) (P49761 whole entry, looked up): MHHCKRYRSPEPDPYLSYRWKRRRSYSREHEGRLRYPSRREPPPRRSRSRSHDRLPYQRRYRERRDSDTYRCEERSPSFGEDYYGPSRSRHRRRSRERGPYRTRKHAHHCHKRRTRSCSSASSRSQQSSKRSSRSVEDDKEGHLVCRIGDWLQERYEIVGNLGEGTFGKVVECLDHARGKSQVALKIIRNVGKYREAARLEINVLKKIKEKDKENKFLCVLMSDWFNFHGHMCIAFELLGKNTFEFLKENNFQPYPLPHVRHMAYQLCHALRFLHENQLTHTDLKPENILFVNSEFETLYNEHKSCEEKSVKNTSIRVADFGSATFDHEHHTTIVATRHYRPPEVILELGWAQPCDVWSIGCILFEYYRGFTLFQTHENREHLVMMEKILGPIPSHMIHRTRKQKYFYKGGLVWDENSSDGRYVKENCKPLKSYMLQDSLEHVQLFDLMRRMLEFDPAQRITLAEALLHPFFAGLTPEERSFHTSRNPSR
Chain of Dual specificity tyrosine-phosphorylation-regulated kinase 1B (Homo sapiens) (Q9Y463 whole entry, looked up): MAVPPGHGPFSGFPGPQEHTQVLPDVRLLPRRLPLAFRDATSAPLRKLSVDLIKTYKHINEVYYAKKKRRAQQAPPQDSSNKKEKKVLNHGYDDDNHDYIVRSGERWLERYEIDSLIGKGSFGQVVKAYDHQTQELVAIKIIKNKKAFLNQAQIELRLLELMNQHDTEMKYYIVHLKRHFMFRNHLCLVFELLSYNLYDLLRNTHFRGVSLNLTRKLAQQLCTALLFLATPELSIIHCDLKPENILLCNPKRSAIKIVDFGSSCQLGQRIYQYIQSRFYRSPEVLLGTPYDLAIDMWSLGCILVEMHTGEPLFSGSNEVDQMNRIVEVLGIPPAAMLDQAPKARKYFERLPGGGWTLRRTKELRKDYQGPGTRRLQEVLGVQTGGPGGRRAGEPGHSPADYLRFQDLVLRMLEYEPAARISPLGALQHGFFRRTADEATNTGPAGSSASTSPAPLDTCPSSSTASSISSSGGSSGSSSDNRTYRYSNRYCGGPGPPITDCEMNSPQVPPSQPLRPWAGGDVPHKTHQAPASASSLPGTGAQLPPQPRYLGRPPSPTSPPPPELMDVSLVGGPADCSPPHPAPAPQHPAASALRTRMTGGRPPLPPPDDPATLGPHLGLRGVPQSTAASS
Chain of Glycogen synthase kinase-3 alpha (Homo sapiens) (P49840 2-483 limits assumed): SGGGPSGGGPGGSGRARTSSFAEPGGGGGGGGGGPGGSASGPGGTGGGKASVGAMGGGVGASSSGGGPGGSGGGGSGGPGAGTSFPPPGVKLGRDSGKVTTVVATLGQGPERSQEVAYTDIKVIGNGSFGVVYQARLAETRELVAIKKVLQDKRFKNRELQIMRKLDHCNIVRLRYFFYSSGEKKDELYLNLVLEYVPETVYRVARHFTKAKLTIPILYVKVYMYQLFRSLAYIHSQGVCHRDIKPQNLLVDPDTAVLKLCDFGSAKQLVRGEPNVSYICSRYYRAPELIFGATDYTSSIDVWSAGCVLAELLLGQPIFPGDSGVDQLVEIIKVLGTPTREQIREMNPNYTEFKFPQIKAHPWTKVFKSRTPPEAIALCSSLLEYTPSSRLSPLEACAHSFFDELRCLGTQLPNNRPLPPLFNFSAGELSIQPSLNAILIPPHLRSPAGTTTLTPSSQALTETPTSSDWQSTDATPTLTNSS
Chain of Mitogen-activated protein kinase 1 (Homo sapiens) (P28482 whole entry): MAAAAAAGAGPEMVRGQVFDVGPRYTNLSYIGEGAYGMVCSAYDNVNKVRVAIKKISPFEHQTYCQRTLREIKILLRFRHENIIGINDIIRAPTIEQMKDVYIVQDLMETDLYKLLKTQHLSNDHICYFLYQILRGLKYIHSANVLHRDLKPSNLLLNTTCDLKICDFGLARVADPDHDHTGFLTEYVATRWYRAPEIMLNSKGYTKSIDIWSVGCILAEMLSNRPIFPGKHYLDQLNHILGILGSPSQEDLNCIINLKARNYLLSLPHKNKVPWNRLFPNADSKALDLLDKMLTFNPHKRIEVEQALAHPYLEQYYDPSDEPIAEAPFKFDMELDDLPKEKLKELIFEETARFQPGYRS

Row | SMILES | inhibition [1] [%] | inhibition [2] [%] | inhibition [3] [%] | inhibition [4] [%] | inhibition [5] [%] | inhibition [6] [%] | inhibition [7] [%] | inhibition [8] [%] | inhibition [9] [%] | inhibition [10] [%] | inhibition [11] [%] | inhibition [12] [%] | inhibition [13] [%] | inhibition [14] [%] | inhibition [15] [%] | inhibition [16] [%] | inhibition [17] [%] | inhibition [18] [%] | inhibition [19] [%] | inhibition [20] [%]
1 | Cc1ccc(NC(=O)c2ccnc(N3CCCC3)c2)cc1-c1ccc(C(=O)NCC2CC2)cc1 | -1.68 | 0.13 | 4 | -2.86 | -0.97 | 2.77 | 3.11 | 1.33 | 5.65 | 0.07 | 3.68 | -4.3 | -2.16 | -1.31 | 2.09 | 2.66 | 6.82 | 4.25 | 6.09 | 2.96
2 | COc1ccccc1Nc1ncc(-c2ccccc2)o1 | 0.51 | 2.5 | 3.38 | -1.91 | -1.3 | 4.18 | 3.04 | 2.25 | 3.92 | 2.57 | 2.74 | -3.68 | 0.57 | -0.52 | 0.15 | 4.12 | 3.07 | 5.93 | 6.15 | 4.06
3 | NS(=O)(=O)c1ccc(N/N=C2\C(=O)Nc3ccc(C(=O)NCCc4c[nH]cn4)cc32)cc1 | 24.2 | 6.64 | 30.6 | 5.35 | 31.5 | 6.85 | 33.4 | 50.7 | 86.8 | 51 | 86.6 | 9.13 | 48.9 | 3.77 | 20.2 | 3.56 | 9.28 | 1.92 | 17.6 | 5.33
4 | CCN1CCC(CC(=O)Nc2n[nH]c3nc(-c4cccs4)c(Br)cc23)CC1 | 4.44 | 4.33 | 20.6 | 4.83 | 22.3 | -0.64 | 14 | 46.6 | 78.3 | 26.6 | 68.7 | 3.88 | 6.48 | 2.06 | 8.88 | -5.62 | -3.11 | -4.72 | -6.9 | -1.1
5 | CCn1c(-c2nonc2N)nc2c(N3CCCC3)nccc21 | 1.31 | 3.13 | 8.89 | 2.51 | 6.95 | -1.18 | -1.63 | 1.82 | 4.77 | 2 | 3.59 | -0.15 | 6.29 | -0.26 | 2.71 | -4.08 | -4.92 | -2.76 | -3.21 | 0.68
6 | CCn1c(-c2nonc2N)nc2cnc(Oc3cccc(NC(=O)c4ccc(OCCN5CCOCC5)cc4)c3)cc21 | 1.22 | 0.91 | 4.24 | 0.06 | 0.86 | 3.68 | 5.39 | 13.9 | 56.5 | 10.2 | 53.9 | 1.81 | 11.5 | 0.11 | 10.4 | 3.93 | 5.85 | 3.22 | 4.07 | 2.43
7 | COc1cccc(-n2ncc3c(N/N=C/c4cccc(F)c4)ncnc32)c1 | -0.14 | 2.01 | 25.9 | -1.44 | 14.9 | 4.29 | 16.8 | 54.5 | 75.2 | 44.7 | 72.7 | -2.11 | 20.6 | 0.87 | 21.3 | 1.23 | 4.69 | 1.94 | 3.29 | 1.61
